# Measured values from the supplement of paper PMC8728848.
# Only a selection was taken, and the strongest signals are over-represented in it overall.
# B1: PA-IL (Pseudomonas aeruginosa), Q05097 (protein)
# chain: MAWKGEVLANNEAGQVTSIIYNPGDVITIVAAGWASYGPTQKWGPQGDREHPDQGLICHDAFCGALVMKIGNSGTIPVNTGLFRWVAPNNVQGAITLIYNDVPGTYGNNSGSFSVNIGKDQS
# Experiments:
# Assay in all cases: glycan array binding signal (z-score within array); higher = stronger binding
# Conditions in all cases: glycan notation: IUPAC condensed, linker removed
# [1] = target: Fuc(a1-2)Gal(b1-4)GlcNAc(b1-2)[Fuc(a1-2)Gal(b1-4)GlcNAc(b1-4)]Man(a1-3)[Fuc(a1-2)Gal(b1-4)GlcNAc(b1-2)Man(a1-6)]Man(b1-4)GlcNAc(b1-4)GlcNAc
# Outline: (§1)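 Negative Z-scores can be read as non-binding. The Z-score is calculated within each array and then averaged across arrays of one protein sequence at different concentrations or buffers and across linkers. Arrays, 3228 in all, were curated from the Consortium for Functional Glycomics database and kept only where the protein sequence was available.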
# [2] = target: Fuc(a1-2)Gal(b1-4)GlcNAc(b1-6)GalNAc
# Outline: as §1
# [3] = target: Fuc(a1-2)Gal(b1-4)[Fuc(a1-3)]GlcNAc(b1-2)[Fuc(a1-2)Gal(b1-4)[Fuc(a1-3)]GlcNAc(b1-4)]Man(a1-3)[Fuc(a1-2)Gal(b1-4)[Fuc(a1-3)]GlcNAc(b1-2)Man(a1-6)]Man(b1-4)GlcNAc(b1-4)GlcNAc
# Outline: as §1
# [4] = target: Fuc(a1-2)Gal(b1-4)[Fuc(a1-3)]GlcNAc(b1-3)Gal(b1-4)[Fuc(a1-3)]GlcNAc(b1-3)Gal(b1-4)[Fuc(a1-3)]GlcNAc
# Outline: as §1
# [5] = target: Fuc(a1-2)Gal6S(b1-3)GlcNAc
# Outline: as §1
# Fuc(a1-2)Gal6S(b1-4)Glc = target: Fuc(a1-2)Gal6S(b1-4)Glc
# Outline: as §1
# [6] = target: Fuc(a1-2)[Gal(a1-4)]Gal(b1-4)GlcNAc
# Outline: as §1
# [7] = target: Fuc(a1-3)[Gal(b1-4)]GlcNAc
# Outline: as §1
# [8] = target: Fuc(a1-3)[Gal(b1-4)]GlcNAc(b1-2)Man
# Outline: as §1
# [9] = target: Gal(a1-3)Gal(b1-3)GlcNAc(b1-2)Man(a1-3)[Gal(a1-3)Gal(b1-3)GlcNAc(b1-2)Man(a1-6)]Man(b1-4)GlcNAc(b1-4)GlcNAc
# Outline: as §1
# Gal(a1-3)Gal(b1-4)GlcNAc = target: Gal(a1-3)Gal(b1-4)GlcNAc
# Outline: as §1
# [10] = target: Gal(a1-3)Gal(b1-4)GlcNAc(b1-2)Man(a1-3)[Gal(a1-3)Gal(b1-4)GlcNAc(b1-2)Man(a1-6)]Man(b1-4)GlcNAc(b1-4)GlcNAc
# Outline: as §1
# [11] = target: Gal(a1-3)Gal(b1-4)[Fuc(a1-3)]GlcNAc
# Outline: as §1
# [12] = target: Gal(a1-3)[Gal(a1-4)]Gal(b1-4)GlcNAc
# Outline: as §1
# [13] = target: Gal(a1-4)Gal(b1-3)GlcNAc(b1-2)Man(a1-3)[Gal(a1-4)Gal(b1-3)GlcNAc(b1-2)Man(a1-6)]Man(b1-4)GlcNAc(b1-4)GlcNAc
# Outline: as §1
# Gal(a1-4)Gal(b1-4)GlcNAc = target: Gal(a1-4)Gal(b1-4)GlcNAc
# Outline: as §1
# [14] = target: Gal(a1-4)Gal(b1-4)GlcNAc(b1-2)Man(a1-3)[Gal(a1-4)Gal(b1-4)GlcNAc(b1-2)Man(a1-6)]Man(b1-4)GlcNAc(b1-4)GlcNAc
# Outline: as §1
# [15] = target: Gal(a1-4)Gal(b1-4)GlcNAc(b1-3)Gal(b1-4)Glc
# Outline: as §1
# Gal(a1-4)GlcNAc = target: Gal(a1-4)GlcNAc
# Outline: as §1
# [16] = target: Gal(b1-3)Gal(b1-4)GlcNAc(b1-2)Man(a1-3)[Gal(b1-3)Gal(b1-4)GlcNAc(b1-2)Man(a1-6)]Man(b1-4)GlcNAc(b1-4)GlcNAc
# Outline: as §1
# [17] = target: Gal(b1-3)GalNAc(b1-3)Gal(a1-4)Gal(b1-4)Glc
# Outline: as §1
# [18] = target: Gal(b1-3)GlcNAc(b1-3)Gal(b1-4)Glc
# Outline: as §1
# [19] = target: Gal(b1-4)GlcNAc(b1-2)Man(a1-6)[Man(a1-3)]Man(b1-4)GlcNAc(b1-4)GlcNAc
# Outline: as §1
# Gal3S(b1-3)GlcNAc = target: Gal3S(b1-3)GlcNAc
# Outline: as §1
# [20] = target: Gal3S(b1-3)[Fuc(a1-4)]GlcNAc
# Outline: as §1
# [21] = target: GalNAc(b1-3)Gal(a1-4)Gal(b1-4)GlcNAc(b1-3)Gal(b1-4)Glc
# Outline: as §1
# GalNAc(b1-4)GlcNAc = target: GalNAc(b1-4)GlcNAc
# Outline: as §1
# [22] = target: GlcNAc(a1-4)Gal(b1-4)GlcNAc(b1-3)Gal(b1-4)Glc
# Outline: as §1
# [23] = target: GlcNAc(a1-4)Gal(b1-4)GlcNAc(b1-3)Gal(b1-4)[Fuc(a1-3)]GlcNAc(b1-3)Gal(b1-4)[Fuc(a1-3)]GlcNAc
# Outline: as §1
# [24] = target: GlcNAc(b1-2)Man(a1-3)[GlcNAc(b1-2)Man(a1-6)]Man(b1-4)GlcNAc(b1-4)[Fuc(a1-6)]GlcNAc
# Outline: as §1
# [25] = target: GlcNAc(b1-2)[GlcNAc(b1-6)]Man(a1-6)[GlcNAc(b1-2)Man(a1-3)]Man(b1-4)GlcNAc(b1-4)[Fuc(a1-6)]GlcNAc
# Outline: as §1
# [26] = target: GlcNAc(b1-3)Gal(b1-4)GlcNAc(b1-3)GalNAc
# Outline: as §1
# [27] = target: GlcNAc(b1-3)[GlcNAc(b1-4)][GlcNAc(b1-6)]GlcNAc
# Outline: as §1
# Man(a1-2)Man(a1-3)Man = target: Man(a1-2)Man(a1-3)Man
# Outline: as §1
# [28] = target: Neu5Ac(a2-3)Gal(b1-4)GlcNAc(b1-2)Man(a1-3)[GlcNAc(b1-4)][Neu5Ac(a2-3)Gal(b1-4)GlcNAc(b1-2)Man(a1-6)]Man(b1-4)GlcNAc(b1-4)GlcNAc
# Outline: as §1
# [29] = target: Neu5Ac(a2-3)Gal(b1-4)GlcNAc(b1-3)Gal(b1-4)[Fuc(a1-3)]GlcNAc
# Outline: as §1
# [30] = target: Neu5Ac(a2-3)[GalNAc(b1-4)]Gal(b1-4)Glc
# Outline: as §1
# [31] = target: Neu5Ac(a2-6)Gal(b1-4)GlcNAc6S
# Outline: as §1
# [32] = target: Neu5Gc(a2-8)Neu5Ac(a2-3)Gal(b1-4)GlcNAc
# Outline: as §1
binder,measurement,setting,value
B1,glycan array binding signal (z-score),[1],-0.197
same,glycan array binding signal (z-score),[2],-0.201
same,glycan array binding signal (z-score),[3],-0.185
same,glycan array binding signal (z-score),[4],-0.213
same,glycan array binding signal (z-score),[5],-0.225
same,glycan array binding signal (z-score),Fuc(a1-2)Gal6S(b1-4)Glc,-0.229
same,glycan array binding signal (z-score),[6],5.44
same,glycan array binding signal (z-score),[7],-0.224
same,glycan array binding signal (z-score),[8],-0.233
same,glycan array binding signal (z-score),[9],0.015
same,glycan array binding signal (z-score),Gal(a1-3)Gal(b1-4)GlcNAc,5.08
same,glycan array binding signal (z-score),[10],6.97
same,glycan array binding signal (z-score),[11],5.02
same,glycan array binding signal (z-score),[12],6.55
same,glycan array binding signal (z-score),[13],7.29
same,glycan array binding signal (z-score),Gal(a1-4)Gal(b1-4)GlcNAc,4.79
same,glycan array binding signal (z-score),[14],8.23
same,glycan array binding signal (z-score),[15],5.73
same,glycan array binding signal (z-score),Gal(a1-4)GlcNAc,3.63
same,glycan array binding signal (z-score),[16],7.65
same,glycan array binding signal (z-score),[17],-0.228
same,glycan array binding signal (z-score),[18],-0.228
same,glycan array binding signal (z-score),[19],-0.237
same,glycan array binding signal (z-score),Gal3S(b1-3)GlcNAc,-0.229
same,glycan array binding signal (z-score),[20],-0.225
same,glycan array binding signal (z-score),[21],-0.228
same,glycan array binding signal (z-score),GalNAc(b1-4)GlcNAc,-0.236
same,glycan array binding signal (z-score),[22],-0.23
same,glycan array binding signal (z-score),[23],-0.203
same,glycan array binding signal (z-score),[24],-0.214
same,glycan array binding signal (z-score),[25],-0.217
same,glycan array binding signal (z-score),[26],-0.221
same,glycan array binding signal (z-score),[27],-0.228
same,glycan array binding signal (z-score),Man(a1-2)Man(a1-3)Man,-0.226
same,glycan array binding signal (z-score),[28],-0.244
same,glycan array binding signal (z-score),[29],-0.226
same,glycan array binding signal (z-score),[30],-0.226
same,glycan array binding signal (z-score),[31],-0.228
same,glycan array binding signal (z-score),[32],-0.245
